Experimental data published in PubChem BioAssay (NCI).
The panel holds about 83,000 compounds, 20% with a hit somewhere; the sample as a whole holds those more often.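 The test compound was applied at a single concentration to cells in 96-well plates for 48 hours, and percent growth was recorded.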 Unmarked numbers belong to inactive results. Activity calls are given as the source filed them. The calls were made as follows: active = growth percent below 10; inactive = the rest.

Experiments:
Assay in all cases: NCI-60 one-dose screen, 48 h (100 = growth as untreated, 0 = no growth, -100 = all killed)
Conditions in all cases: 10 µM
HT29 colon = system: HT29 colon
SNB-75 CNS = system: SNB-75 CNS
SNB-19 CNS = system: SNB-19 CNS
U251 CNS = system: U251 CNS
PC-3 prostate = system: PC-3 prostate
SK-MEL-5 melanoma = system: SK-MEL-5 melanoma
UACC-62 melanoma = system: UACC-62 melanoma
LOX IMVI melanoma = system: LOX IMVI melanoma
SK-MEL-28 melanoma = system: SK-MEL-28 melanoma

Structure (SMILES) | growth (HT29 colon) | growth (SNB-75 CNS) | growth (SNB-19 CNS) | growth (U251 CNS) | growth (PC-3 prostate) | growth (SK-MEL-5 melanoma) | growth (UACC-62 melanoma) | growth (LOX IMVI melanoma) | growth (SK-MEL-28 melanoma)
COc1ccc(/C(=C2/O[C@@H]([C@H]3COC(C)(C)O3)[C@H]3OC(C)(C)O[C@@H]23)c2cc(OC)c(OC)c(OC)c2)cc1O | 113% | 24.3% | 27.6% | 61.2% | 29.4% | 61.8% | 82.9% | 47.6% | 
CN(C)CCN1C(=O)c2cccc3c(-c4ccc5ncn(C6CCCCC6)c5c4)ccc(c23)C1=O | 7.45% (active) | 40.1% | 23.3% | 12.6% | 22% | 21.4% | 24.6% | 13.8% | 47.2%
CN(C)Cc1cn(-c2ncc(-c3ccc(C(F)(F)F)cc3)c(NC3CCCCCC3)n2)nn1 | 31% | 72.9% | 92.1% | 73.3% | 77.5% | 80.6% | 97.6% | 95.7% | 97.4%
COc1ccc2c(c1)sc1nc(-c3ccccc3)c(-c3cccnc3)n12 | 91.5% | 95.5% | 103% | 96.2% | 88.9% | 77.7% | 82.7% | 91.4% | 110%
O=C(Nc1ccncc1)C(=O)c1cn(S(=O)(=O)c2ccc(F)cc2)c2ccccc12 | 1.81% (active) | 45% | 67.2% | 19.4% | 27.4% | 17.7% | 36.1% | 38.3% | 56.1%
OCC1OC(n2cnc3c(N/N=C\c4ccccn4)ncnc32)C(O)C1O (configuration not stated) | 34.5% | 40.3% | 34.5% | 25.1% | 21% | -10.1% (active) | 22% | 11.2% | 38%
FC(F)(F)c1ccc(-c2cnc(-n3cc(COCCN4CCCCC4)nn3)nc2NC2CCCCCC2)cc1 | -73.1% (active) | 11.5% | 84.2% | -74.5% (active) | 7.37% (active) | -91% (active) | -79.2% (active) | -55.8% (active) | -90.5% (active)
c1ccc2c(-c3nc(N4CCOCC4)c4c5c(sc4n3)CCCCCC5)cccc2c1 | 101% | 85.2% | 104% | 91% | 95% | 94% | 96.6% | 105% | 105%
Cc1nc2ccc(CN(C)c3ccc(C(=O)N[C@@H](CCC(=O)O)C(=O)O)s3)cc2c(=O)[nH]1 | 55.1% | 43.4% | 42.8% | 56.3% | 56.5% | 28.7% | 40.1% | 26.8% | 
COc1ccc(N2C(=O)C3c4[nH]c5ccc(OCc6ccccc6)cc5c4C4CCC(C(C)C)CC4C3C2=O)cc1 (configuration not stated) | 89.3% | 31.3% | 104% | 18.8% | 88.3% | 99.5% | 94.2% | 90.1% | 
Clc1ccc(-c2cn(-c3ccccc3)c(-c3ccccc3)n2)c(Cl)c1 | -100% (active) | -83.3% (active) | 43.7% | -100% (active) | -98.3% (active) | 68.1% | 37% | -76.3% (active) | 6.05% (active)
O=C1OCC2=C1C(c1cccc(Cl)c1)c1cc3c(cc1N2CCO)OCCO3 (configuration not stated) | 2.11% (active) | 29.2% | 37.4% | 0.324% (active) | 21.3% | -8.57% (active) | 27.9% | 22.2% | 57.7%
O=c1oc2cc(OS(=O)(=O)c3ccccc3)ccc2c2c1CCCCC2 | 10% | 69.5% | 77% | 34.4% | 29.5% | 26% | 57.2% | 63.8% | 73.2%
CCN(CC)CCCC(C)Nc1nc(-c2ccc(OC)cc2)nc2cc(Cl)ccc12 (configuration not stated) | 27.9% | 59.6% | 74.6% | 57% | 48.4% | 0.434% (active) | -46.9% (active) | 32.8% | -70% (active)
O=C1NC(=O)c2ncccc21 | 108% | 98% | 107% | 106% | 107% | 95.1% | 112% | 101% | 110%
Cc1ccc(S(=O)(=O)Oc2ccc3c4c(c(=O)oc3c2)CCCCC4)cc1 | 6.29% (active) | 76.2% | 86.8% | 38.7% | 33.5% | 20.5% | 56.5% | 62.8% | 79.5%
CN(C)CCN=c1nc2c(c(N)n1-c1ccccc1)c(=S)n(-c1ccccc1)c(=S)n2-c1ccccc1 | -35.7% (active) | 79% | 26.1% | 2.1% (active) | 31% | -98.8% (active) | -90.3% (active) | -61.4% (active) | -100% (active)
COc1cc2c(cc1OC)N(CCO)C1=C(C(=O)OC1)C2c1ccc(Cl)c(Cl)c1 (configuration not stated) | 94% | 106% | 98.3% | 96.8% | 99.2% | 99.5% | 101% | 95.9% | 120%
O=[N+]([O-])c1ccc(Oc2cccnc2)c([N+](=O)[O-])c1 | -4.49% (active) | 87.7% | 106% | 85.7% | 83.1% | 79.1% | 84.5% | 24.1% | 97.6%
Cc1cc(N(CCCNc2ccnc3cc(Cl)ccc23)Cc2ccc3c(c2)OCO3)nc(N2CCCCC2)n1 | -49.9% (active) | -26.5% (active) | 14.9% | -55% (active) | -34.6% (active) | -95.3% (active) | -54.7% (active) | -89% (active) | -81.9% (active)
O=C(c1cccs1)c1ccccc1Cc1ccccc1 | 96.6% | 94.4% | 90.4% | 92.5% | 87.7% | 97.9% | 90.1% | 103% | 101%
Cc1ccc(CC#N)cc1C | 110% | 101% | 94.6% | 89.9% | 164% | 99.3% | 103% | 96.7% | 137%
CN(C)c1ccc(/C=C/C=N/NC(=O)c2cc(O)c(O)c(O)c2)cc1 | 111% | 81.3% | 79.9% | 59.7% | 85.8% | 92.9% | 107% | 91.4% | 108%
COc1cccc(C2C3=C(COC3=O)N(CCO)c3cc(OC)ccc32)c1 (configuration not stated) | -8.66% (active) | 27.2% | 33.3% | 12.7% | 26.9% | -3.6% (active) | 14.6% | 23.9% | 56.1%
O=C(Nc1cccc(-n2cc(-c3ccncc3)c(-c3ccc(O)c(Cl)c3)n2)c1)c1cccc(C(F)(F)F)c1 | 31.8% | 39.4% | 69.7% | -27.9% (active) | 21% | 34.6% | 37.9% | 33% | 43.9%
CCOC1(OCC)OC(c2ccccc2)=C(C#N)C(/C=C\c2ccccc2)C1(OCC)OCC (configuration not stated) | 69.6% | 86.6% | 89.8% | 77.4% | 54.9% | 95.5% | 80.1% | 79% | 99.8%
COc1cc(Cl)cc(-c2nn(-c3cccc(NC(=O)c4ccc(Cl)c(Cl)c4)c3)cc2-c2ccncc2)c1 | 56.4% | 50.6% | 71.6% | 64.1% | 34% | 78.5% | 75.4% | 72.8% | 87.7%
CN1CCCNc2c(c(=O)c2=O)NCCCN(C)CCCNc2c(c(=O)c2=O)NCCCN(C)CCCNc2c(c(=O)c2=O)NCCCN(C)CCCNc2c(c(=O)c2=O)NCCCN(C)CCCNc2c(c(=O)c2=O)NCCCN(C)CCCNc2c(c(=O)c2=O)NCCCN(C)CCCNc2c(c(=O)c2=O)NCCC1 | 59.3% | 84.3% | 40.5% | 15.2% | 77.5% | 39.6% | 43.7% | 58.1% | 22.6%
O=C(CC(c1ccccc1)N1CCOCC1)c1ccccc1 (configuration not stated) | 90.1% | 85.8% | 85% | 80.8% | 72.1% | 97.2% | 93.6% | 89% | 
